Compound activity (PubChem)
Pol kappa inh-1 = DNA polymerase kappa (human) inhibition. purified Pol kappa, fluorescent DNA synthesis assay, 10 min. 0.53% of 400,000 active. Potency, µM (series often up to 107 µM), most hits filed as inhibitors
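10 nM Pol kappa preincubated 15 min at room temperature with compounds, then reaction started with substrate at 50 nM final. Fluorescence read kinetically at 0 and 10 min; buffer-only wells served as negative control.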
Pol eta inh-1 = inhibitors of human DNA polymerase eta; recombinant Pol eta, fluorescent DNA replication assay; Potency, µM (series often up to 114 µM), actives largely listed as inhibitors; 1.2% of 390,000 active; Q9Y253; AID 588591
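Pol eta (10 nM) was preincubated with compounds for 15 min at room temperature, after which fluorescent replication substrate (50 nM final) was added to start the reaction. Fluorescence was read kinetically at 0 and 10 min.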
FEN1 inh = inhibitors of human flap endonuclease 1; AID 588795; Recombinant FEN1 flap cleavage, fluorescence, 15 min; Potency, µM (top dose mostly 114 µM), most hits filed as inhibitors; 0.35% of 390,000 active; note: nearly all actives have a fitted effect of over 65% in size
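FEN1 at 10 nM, compound pretreatment for 15 min (room temperature), 50 nM final substrate to initiate; endpoint reads at 0 and 15 min; DMSO-only plates used as vehicle background.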
WRN inhibitor = blocks human WRN helicase; Potency, µM (top dose mostly 114 µM), most hits filed as inhibitors; 0.46% of 360,000 active; AID 651768; Q14191; WRN helicase unwinding, fluorescent forked duplex, kinetic; note: nearly all actives have a fitted effect of over 55% in size
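WRN at 20 nM final was preincubated with compound for 15 min at room temperature; reaction started with 100 nM forked duplex oligonucleotide carrying fluorophore and quencher plus 2 mM ATP (final). Unwinding followed kinetically by red fluorescence (ex 525/em 598 nm).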
POLI inh = inhibitors of human DNA polymerase iota | 1% of 390,000 active | Potency, µM (titrated, usually from 115 µM), hits mostly inhibitors | AID 588590 | Q9UNA4 | Pol iota fluorescent replication assay, 10 min
Target sequence (Q9UNA4 whole entry, looked up): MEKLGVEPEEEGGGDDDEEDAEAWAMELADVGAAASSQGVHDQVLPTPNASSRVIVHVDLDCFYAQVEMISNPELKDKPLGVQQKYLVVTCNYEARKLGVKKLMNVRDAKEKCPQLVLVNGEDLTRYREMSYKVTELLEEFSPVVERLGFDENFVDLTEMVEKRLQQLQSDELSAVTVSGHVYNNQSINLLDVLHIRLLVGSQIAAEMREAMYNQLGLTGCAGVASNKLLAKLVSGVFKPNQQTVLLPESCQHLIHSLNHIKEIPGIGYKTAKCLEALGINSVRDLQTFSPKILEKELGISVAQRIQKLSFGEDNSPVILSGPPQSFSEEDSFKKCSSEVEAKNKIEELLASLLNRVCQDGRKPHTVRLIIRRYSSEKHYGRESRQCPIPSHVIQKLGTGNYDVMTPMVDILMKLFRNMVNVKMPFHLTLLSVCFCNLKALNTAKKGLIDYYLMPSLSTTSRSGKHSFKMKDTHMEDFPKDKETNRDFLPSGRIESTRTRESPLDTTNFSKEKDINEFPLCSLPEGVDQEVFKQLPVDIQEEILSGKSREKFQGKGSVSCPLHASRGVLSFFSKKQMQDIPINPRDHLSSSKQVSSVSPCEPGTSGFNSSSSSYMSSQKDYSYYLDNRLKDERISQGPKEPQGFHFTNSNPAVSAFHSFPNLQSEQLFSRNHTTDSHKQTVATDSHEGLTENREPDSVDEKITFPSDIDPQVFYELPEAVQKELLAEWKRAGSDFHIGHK
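Pol iota at 10 nM preincubated 15 min with compounds at room temperature; reaction started with fluorescent substrate, 50 nM final. Fluorescence read kinetically at 0 and 10 min; buffer-only wells as negative control.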
Pol beta inh-1 = inhibitors of human DNA polymerase beta. P06746. Pol beta primer extension/strand displacement, fluorescence kinetic. Potency, µM (top dose mostly 114 µM), hits mostly inhibitors. 1.3% of 340,000 active
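Pol beta (10 nM) and compounds were preincubated 15 min at room temperature, then 50 nM substrate (final) started primer extension/strand displacement. Reads were taken at 0 and 10 min; concentration-response data were fitted to a four-parameter Hill equation.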
Pol beta inh-2 = Human Pol beta inhibitor hit validation | AID 540280 | Potency, µM, most hits filed as inhibitors | 87% of 250 active | Pol beta primer extension/strand displacement, fluorescence kinetic | shares compounds with Pol beta inh-1; calls by dose curve
Klenow counter = inhibits Klenow fragment polymerase in counter-screen. activity change, negative = inhibition, % at 57.1 µM. AID 540300. 250 tested, under 10 active. shares compounds with Pol beta inh-1. Klenow exo- polymerase counter-screen, fluorescent DNA substrate
HIV RT inh = inhibits HIV-1 reverse transcriptase in counter-screen; HIV-1 RT polymerase activity, counter-screen; activity % (negative = inhibition, positive = activation), % at 57.1 µM; 250 tested, under 10 active; AID 540301; shares compounds with Pol beta inh-1
POLB valid = DNA polymerase beta inhibition, radiolabeled validation. shares compounds with Pol beta inh-1. radiolabeled primer extension gel assay, phosphorimager. inhibition, % at 10 µM. 91% of 110 active;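 active = inhibition at 10 µM of 30% or more; inconclusive = no clear call, values can overlap the other calls; inactive = inhibition at 10 µM under 30%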
TbPGK inh = TbPGK inhibition, hit validation. TbPGK coupled GAPDH assay, Kinase-Glo luminescence. 79% of 500 active. Potency, µM (titrated, usually from 57.5 µM), usual class: inhibitors. shares compounds with Pol kappa inh-1; note: nearly all actives have a fitted effect of over 65% in size
Pol iota confirm = Confirm cherry-picked inhibitors of human polymerase iota. Pol iota primer extension, TAMRA/BHQ fluorescence. Potency, µM, usual class: inhibitors. shares compounds with Pol kappa inh-1. 77% of 1,500 active
Pol kappa inh-2 = confirmation of human DNA polymerase kappa inhibitors; 76% of 920 active; shares compounds with Pol eta inh-1; Potency, µM, most hits filed as inhibitors; AID 720501; purified Pol-kappa, fluorescent strand-displacement substrate
Pol eta inh-2 = confirmation of human DNA polymerase eta inhibitors; shares compounds with Pol eta inh-1; Pol eta primer extension, TAMRA/BHQ fluorescence, 10 min; Potency, µM, usual class: inhibitors; 64% of 2,600 active; AID 720502
Numbers stand for hits; – = inactive; ? = inconclusive; · = not tested or not shown; [ ] = dose if it differs, or a comment. Sampled rows, rich in hits. Any-hit rate of the full collection: about 2.4%. Unless noted, calls come from the whole dose curve; as a rule, active = well fitted curve in the direction sought with a large enough effect; inconclusive = small, poorly fitted or top-dose-only effect, or another doubt; inactive = no such curve, though single readings can be large; an effect the other way counts as inactive or inconclusive.

SMILES	Pol kappa inh-1	Pol eta inh-1	FEN1 inh	WRN inhibitor	POLI inh	Pol beta inh-1	Pol beta inh-2	Klenow counter	HIV RT inh	POLB valid	Pol iota confirm	others
O=C(Cc1ccc(S(=O)(=O)N2CCOCC2)s1)Nc1nc2c(s1)CCCC2	17.8µM	3.98µM	?	35.5µM	?	7.08µM	28.2	–	–	99.1	33.6	Pol kappa inh-2=21.2;Pol eta inh-2=30.1
O=C(COC(=O)C1CC(=O)N(Cc2ccco2)C1)c1ccc(OC(=O)c2ccco2)cc1 (stereo unspecified)	32µM	3.2µM	?	35µM	18µM	7.1µM	8.9	–	?	·	·
CCOC(=O)c1cc(-c2ccc(N3CCOCC3)cc2)nn1-c1ccccc1C(=O)O	–	?	–	?	?	12.6µM	20	–	–	·	?
O=C(N/N=C/c1cc(Cl)cc([N+](=O)[O-])c1O)NC12CC3CC(CC(C3)C1)C2	–	7.9µM	–	45µM	–	14µM	·	·	·	·	·	TbPGK inh=15µM;Pol eta inh-2=67
O=C(Nc1nc(-c2cc3ccccc3oc2=O)cs1)c1ccco1	–	?	–	–	–	8.91µM	20	–	–	40.9	?
O=C(Nc1cccc(-c2cn3ccccc3n2)c1)c1cc2ccccc2oc1=O	–	?	?	?	?	3.98µM	5.62	–	–	·	?
NCC(=O)N[C@@H](CCCN=C(N)N)C(=O)NCC(=O)N[C@@H](CC(=O)O)C(=O)N[C@@H](CO)C(=O)N1CCC[C@H]1C(=O)O	–	·	·	·	·	·	·	·	·	·	·
CCc1ccc(-n2cccc2/C=C2/C(=N)N3C(=NC2=O)SN=C3S(C)(=O)=O)cc1	79.4µM	20µM	?	–[11.6 µM]	?	6.31µM	31.6	–	?	73.0	?	Pol kappa inh-2=67;Pol eta inh-2=47.8
Cc1ccc2nc(/C(C#N)=C\c3ccc(Oc4ccc(C(F)(F)F)cc4[N+](=O)[O-])cc3)[nH]c2c1	–	?	–	56µM	–	7.1µM	14	–	–	·	42
CSc1nc(N(C)CCO)c2sc3nc(-c4ccco4)c4c(c3c2n1)CCC4	?	8.9µM	45µM	22µM	1µM	7.1µM	?	–	–	·	·	TbPGK inh=–
COc1ccc(CNc2ncnc3c2[nH]c2ccccc23)cc1	–	–	?	–	?	–	·	·	·	·	·
CN(C)C1CCN(CCCOc2ccc(-c3ccc(C#N)cc3)cc2)C1 (stereo unspecified)	–	·	·	·	·	·	·	·	·	·	·
Cc1cc(C)c(NC(=O)Cn2cc(S(=O)(=O)Cc3ccccc3F)c3ccccc32)c(C)c1	–	–	–	·	–	–	·	·	·	·	·
Cc1ccc2cc(CN(C(=O)c3cccc(Cl)c3)c3ccccc3)c(=O)[nH]c2c1	–	–	–	·	–	–	·	·	·	·	·
CCCN(C(=O)c1cc2c(s1)CCC2)c1c(N)n(Cc2ccccc2)c(=O)[nH]c1=O	?	25.1µM	–	–	?	10µM	22.4	–	–	90.6	?	Pol eta inh-2=75.7
CCCSc1nnc(NC(=O)c2sc3nc(-c4cccs4)ccc3c2N)s1	–	79.4µM	?	?	?	17.8µM	12.6	–	–	·	?	Pol kappa inh-2=18.9;Pol eta inh-2=60.1
CCCCN(C)C(=O)c1cc2cc3ccc(OC)cc3nc2s1	–	–	–	–	–	–	·	·	·	·	·
CCc1cccc(CC)c1N(COC)C(=O)Cn1c(C)nc2ccccc21	–	–	–	·	?	–	·	·	·	·	·
CC1N(C)c2cc(NC(=O)c3ccco3)ccc2C1(C)C (stereo unspecified)	?	?	?	50µM	?	20µM	?	–	–	·	·
N=C1C(c2nc3ccccc3s2)=C(O)CN1NC(=O)c1c[nH]c2ccccc12	–	–	–	–	?	12.6µM	25.1	–	–	52.2	·
Nc1nc(-c2nn(Cc3ccccc3F)c3ncccc23)ncc1C1CC1	–	·	·	·	·	·	·	·	·	·	·
COc1ccc(/C=C/C(=O)c2cc(Br)ccc2O)cc1OC	–	–	–	–	–	–	·	·	·	·	·
CN(C)c1ccc(-c2cc[nH]c(=O)c2N)cc1	·	·	·	·	·	·	·	·	·	·	?
O=C(N/N=C/c1cn(Cc2ccccc2)c2ccccc12)c1cc(O)cc(O)c1	?	44.7µM	–	–[11.6 µM]	?	31.6µM	·	·	·	·	33.6	Pol kappa inh-2=18.9;Pol eta inh-2=30.1
O=C(N/N=C/c1ccccc1)c1ccc(NC(=O)c2ccc(F)cc2)cc1	–	–	–	–	–	–	·	·	·	·	·
SMILES	Pol kappa inh-1	Pol eta inh-1	FEN1 inh	WRN inhibitor	POLI inh	Pol beta inh-1	Pol beta inh-2	Klenow counter	HIV RT inh	POLB valid	Pol iota confirm	others
O=C(/C=C/c1ccccc1Cl)Nc1ccc2c(c1)C(=O)NC2=O	?	?	–	?	?	8.91µM	14.1	–	–	·	?
Cc1ccc(-n2cccc2/C=C2/C(=N)N3C(=NC2=O)SN=C3S(C)(=O)=O)cc1	?	31.6µM	?	?	17.8µM	15.8µM	15.8	–	–	·	84.4	Pol eta inh-2=67.5
COc1ccc(CNc2nc(Cl)nc3nc[nH]c23)cc1	–	·	?	·	?	·	·	·	·	·	·
COc1ccc(OC)c2c(=O)cc(C(=O)O)[nH]c12	–	–	–	–	–	–	·	·	·	·	·
C=CCn1c(SCC(=O)Nc2ccc(-c3nc4ccc(C)cc4s3)cc2)nnc1-c1ccccc1	–	?	–	?	56.2µM	6.31µM	20	–	–	59.7	67	Pol eta inh-2=?
CCn1c(=NC(=O)c2ccc(N3C(=O)CCC3=O)cc2)sc2c(OC)ccc(OC)c21	?	?	?	–	16µM	10µM	?	–	–	98	·
COc1cc(/C=C(/C#N)c2nc3ccccc3[nH]2)ccc1Oc1ncccc1[N+](=O)[O-]	–	?	–	?	?	12.6µM	12.6	–	–	·	?
Cc1cccc(Cn2cc(C(=O)Nc3ccc(F)c(C(F)(F)F)c3)ccc2=O)c1	–	–	–	·	–	–	·	·	·	·	·
